Screens (PubChem BioAssay)
Sampled rows, rich in hits. Any-hit rate of the full collection: about 4.6%.
hgDAF12 agonist = agonists of H. glycines DAF-12 nuclear receptor. HEK293 GAL4-hgDAF12 UAS-luciferase reporter, agonist luminescence; normalized to butyrate control. activation, % at 6.8 µM. 1.8% of 370,000 active. AID 687014;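 active = activation above a cutoff set at the mean of all screened compounds plus 3 SD, cut at about 10% in these data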
DAX1 inh-1 = inhibitors of DAX1 repression of SF-1 activated StAR promoter | AID 652010 | 1.1% of 370,000 active | inhibition, % at 6.8 µM | HEK293T StAR-luciferase reporter, SF-1/DAX-1 repression relief;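 active = inhibition above the mean over all tested compounds plus 3 SD, cut at about 3.6% in these data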;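 also: higher inhibition means more luminescence from relief of DAX-1 repression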
ssDAF-12 act = S. stercoralis DAF-12 activation, primary screen. activation, % at 6.8 µM. HEK293 ssDAF-12/GRIP1 lit1-tk-luc reporter, luminescence; % of 3 µM dafachronic acid response. 1% of 370,000 active;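 active = activation above the mean over all tested compounds plus 3 SD, cut at about 0.9% in these data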
hcDAF-12 act = H. contortus DAF-12 activation, primary screen. HEK293 hcDAF-12 lit1-tk-luc reporter, luminescence; 0% DMSO, 100% Δ7-dafachronic acid. AID 652067. 1.4% of 370,000 active. activation, % at 6.8 µM;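 active = activation above the mean of all tested compounds plus 3 SD, cut at about 5.5% in these data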
Wee1 degr inh = blocks degradation of human Wee1 kinase. P30291. HeLa Luc-Wee1K328M stability, luciferase luminescence; 100% = proteasome inhibitor MG132 effect. reporter increase, % at 5 µM. 1.2% of 220,000 active;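 active = activation above the mean of all tested compounds plus 3 SD, set per screening run, cut at about 8.8% in these data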;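 also: cells exposed to compound for 20 h before luminescence read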
DAX1 inh-2 = NR0B1 (DAX1) inhibition. 0.99% of 340,000 active. P51843. HEK293 Gal4-DAX1 luciferase reporter, luminescence. AID 504766. inhibition, % at 6.75 µM;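 active = inhibition above the mean over all tested compounds plus 3 SD, cut at about 4.2% in these data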;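 also: inhibition shows as a rise in luminescence from relieved DAX1 repression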
Target sequence (P51843 207-470 limits assumed): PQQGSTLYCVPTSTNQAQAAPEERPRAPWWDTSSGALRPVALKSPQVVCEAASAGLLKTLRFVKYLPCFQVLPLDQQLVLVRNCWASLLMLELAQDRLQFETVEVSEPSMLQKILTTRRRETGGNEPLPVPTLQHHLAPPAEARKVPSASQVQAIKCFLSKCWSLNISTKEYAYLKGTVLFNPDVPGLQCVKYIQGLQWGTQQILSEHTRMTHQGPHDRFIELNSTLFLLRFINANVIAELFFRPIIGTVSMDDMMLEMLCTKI
LXR ag = counter-screen for hcDAF-12 agonists: agonists of human LXR-beta | HEK293 Gal4-LXR tk-luc reporter, luminescence, 24 h; normalized: DMSO 0%, positive control 100% | 3,400 tested, under 10 active | activation, % at 6.8 µM | shares compounds with hcDAF-12 act;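 active = mean percent activation of the reporter above a cutoff set as the average over tested compounds plus their standard deviation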
Target sequence (P55055 whole entry, looked up, the tested form may be a part): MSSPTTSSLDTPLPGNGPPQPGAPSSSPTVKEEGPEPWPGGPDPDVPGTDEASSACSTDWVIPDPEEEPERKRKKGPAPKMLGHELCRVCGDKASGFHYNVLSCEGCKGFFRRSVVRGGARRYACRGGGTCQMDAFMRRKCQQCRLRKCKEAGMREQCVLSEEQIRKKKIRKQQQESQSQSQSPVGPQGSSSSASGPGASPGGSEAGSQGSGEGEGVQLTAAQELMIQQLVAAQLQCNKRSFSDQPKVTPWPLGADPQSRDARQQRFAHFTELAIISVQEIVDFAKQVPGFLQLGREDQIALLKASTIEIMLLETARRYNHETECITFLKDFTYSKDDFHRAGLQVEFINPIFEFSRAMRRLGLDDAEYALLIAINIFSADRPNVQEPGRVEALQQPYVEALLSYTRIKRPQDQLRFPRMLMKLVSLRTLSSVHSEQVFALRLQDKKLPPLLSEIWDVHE
hcDAF12 ag = hcDAF-12 agonism, confirmation assay; activation, % at 6.8 µM; shares compounds with hcDAF-12 act; AID 743032; 61% of 3,400 active; HEK293 hcDAF-12 lit1-tk-luc reporter, luminescence; % of Δ7-dafachronic acid response;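 active = mean activation across triplicate tests above the threshold derived from the earlier primary screen, cut at about 5.5% in these data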
Of the large screens only hits and unclear results are named; the others gave an inactive call (follow-up assays come after a bar, where shown).

COc1ccc(-c2nc(NCCCN(C)C)c3ccccc3n2)cc1	hcDAF-12 act 10.0, DAX1 inh-2 6.7 (no result: Wee1 degr inh) | LXR ag inactive | hcDAF12 ag 9.3
CCOC(=O)C(CO)(NC(C)=O)C(=O)OCC	none
C[C@H]1CN([C@@H](C)CO)C(=O)CCCn2cc(nn2)CO[C@@H]1CN(C)C(=O)Nc1ccccc1F	none (no result: Wee1 degr inh)
OCCC1CN(Cc2ccccc2O)CCN1CCCc1ccccc1 (centres undefined)	hcDAF-12 act 7.8 (no result: Wee1 degr inh) | LXR ag inactive | hcDAF12 ag inactive
COc1cccc2sc(Nc3nnc(-c4ccc(F)cc4)o3)nc12	hcDAF-12 act 7.8 | LXR ag inactive | hcDAF12 ag inactive
CCn1cc(CNC(=O)c2ccc3nc(Cc4ccccc4F)oc3c2)cn1	none (no result: Wee1 degr inh)
O=C(O)C(=O)/C(=C\c1cccc(Cl)c1)c1ccc2ccccc2n1	hgDAF12 agonist 11, DAX1 inh-1 3.8, ssDAF-12 act 2.1, hcDAF-12 act 14 | LXR ag inactive | hcDAF12 ag 8.6
CCSc1nnc(NC(=O)c2cccs2)s1	none
Cc1csc(-c2coc3cc(O)cc(C)c3c2=O)n1	ssDAF-12 act 1.6, hcDAF-12 act 13 | LXR ag inactive | hcDAF12 ag 11
COCOc1cccc(CN2CCC2(C)C(=O)Nc2cc(OC)ccc2OC)c1 (centres undefined)	none (no result: Wee1 degr inh, DAX1 inh-2)
O=C(Nc1ccc(OC(F)(F)F)cc1)c1ccc2ccccc2n1	hcDAF-12 act 7.8 | LXR ag inactive | hcDAF12 ag 7.7
O=C(NC(Cc1ccccc1)C(=O)O)c1ccccc1 (centres undefined)	none
C/C(C/C(C)=C1/SC(=S)NC1=O)=C1\SC(=S)NC1=O	hcDAF-12 act 6.8 | LXR ag inactive | hcDAF12 ag inactive
CC(=O)N1N=C(c2ccccc2O)OC1(C)CC(=O)Nc1ccccc1 (centres undefined)	hcDAF-12 act 6.8 | LXR ag inactive | hcDAF12 ag inactive
O=C1NC[C@H](CCCCN2CCN(CCc3ccc(O)cc3)C(=O)C2=O)N(CCC2CCCCC2)C1=O	none (no result: Wee1 degr inh, DAX1 inh-2)
O=C(Cc1ccccc1[N+](=O)[O-])NCc1ccc2c(c1)OCO2	hgDAF12 agonist 12, ssDAF-12 act 2.2, hcDAF-12 act 8.8 | LXR ag inactive | hcDAF12 ag 8.6
Cc1ccc(-c2nc(N/N=C/c3ccncc3)c3ccccc3n2)cc1	ssDAF-12 act 1.1, hcDAF-12 act 15 | LXR ag inactive | hcDAF12 ag 20
O=C(COC(=O)CN1C(=O)NC2(CCCC2)C1=O)NCc1ccc(Cl)cc1Cl	none (no result: Wee1 degr inh)
CC(C)(C)NC(=O)C(c1ccc(O)cc1)N(Cc1ccco1)C(=O)Cn1nnc(-c2cccs2)n1 (centres undefined)	hcDAF-12 act 8.2 | LXR ag inactive | hcDAF12 ag inactive
O=C(CN1C(=O)NC2(CCOc3ccccc32)C1=O)N1CCCCC1 (centres undefined)	none (no result: Wee1 degr inh)
COc1ccc(C)c2sc(=NC(=O)c3ccccc3)n(C)c12	hcDAF-12 act 10 | LXR ag inactive | hcDAF12 ag 13
CC(=O)NC(c1cccc(F)c1)c1nc(-c2cccc(C(F)(F)F)c2)cs1 (centres undefined)	none (no result: Wee1 degr inh, DAX1 inh-2)
Cc1ccc(C2=Nc3ccccc3NC(C)(c3ccc(C)o3)C2)o1 (centres undefined)	hgDAF12 agonist 12, ssDAF-12 act 1.4, hcDAF-12 act 15 | LXR ag inactive | hcDAF12 ag 5.7
O=C1C(C=NCc2ccco2)=C(O)c2ccccc21	hgDAF12 agonist 15, ssDAF-12 act 1.4, hcDAF-12 act 13, DAX1 inh-2 4.3 | LXR ag inactive | hcDAF12 ag 12
COc1ccc(Cl)cc1NC(=O)c1[nH]nc(OC)c1[N+](=O)[O-]	hcDAF-12 act 6.7 | LXR ag inactive | hcDAF12 ag inactive
C[C@H](NC(=O)Cc1cccc2ccccc12)C(=O)N1CCOCC1	none (no result: Wee1 degr inh)
COc1ccc(-n2cc(COC(=O)NCCc3ccccc3)nn2)cc1	none (no result: Wee1 degr inh, DAX1 inh-2)
Cc1cc(N2CCOCC2)n2ncc(-c3ccccc3)c2n1	hcDAF-12 act 9.4 | LXR ag inactive | hcDAF12 ag 16
O=c1c2ccccc2cnn1-c1ccc(Cl)cc1	hgDAF12 agonist 17, ssDAF-12 act 1.9, hcDAF-12 act 12 | LXR ag inactive | hcDAF12 ag 10
Cc1ccc(C(=O)Nc2ccn(Cc3ccc(F)cc3)n2)o1	hcDAF-12 act 6.9 | LXR ag inactive | hcDAF12 ag inactive
COc1cccc(C(=O)Nc2cccc(NC(=O)c3cccs3)c2)c1	none (no result: Wee1 degr inh)
COc1ccc(Cl)cc1NC(=O)COC(=O)CCc1cc(OC)c(OC)c(OC)c1	none (no result: Wee1 degr inh)
CCCOc1ccc(C2Nc3cccc4cccc(c34)N2)cc1	hcDAF-12 act 6.7 (no result: Wee1 degr inh) | LXR ag inactive | hcDAF12 ag inactive
Cc1cc(N2C3CCC2CC(O)(c2ccc(F)cc2)C3)nc(-c2ccccc2)n1 (centres undefined)	none
CCCCNC(=O)C1(C)CCN1C(=O)c1cncc(Br)c1 (centres undefined)	none (no result: Wee1 degr inh, DAX1 inh-2)
CC(C)CN1CCN(C(=O)CCc2nnc(Cc3c[nH]c4ccccc34)o2)[C@@H](C)C1=O	hcDAF-12 act 7.0 (no result: Wee1 degr inh) | LXR ag inactive | hcDAF12 ag inactive
CC1(C(=O)NC(=S)N(CCC#N)Cc2cccnc2)CC1(Cl)Cl (centres undefined)	none (no result: hgDAF12 agonist, DAX1 inh-1, ssDAF-12 act, hcDAF-12 act, DAX1 inh-2)
COC(=O)[C@]12CCCCC=C1N(Cc1ccc3c(c1)OCO3)C(=O)[C@H](CC(=O)NCc1ccc(OC)c(OC)c1)C2	none (no result: Wee1 degr inh, DAX1 inh-2)
Cc1ccc(Nc2ncccc2C(=O)NCc2cccs2)c(C)c1	none
COc1ccc(O)c(/C=C(\C#N)C(=O)Nc2ccccn2)c1	hcDAF-12 act 7.9 (no result: Wee1 degr inh) | LXR ag inactive | hcDAF12 ag 5.7
COc1ccc2c(=O)cc(C(F)(F)C(F)(F)F)oc2c1	none
Cc1ccc(SCCNC(=O)c2ccccc2F)cc1	none (no result: Wee1 degr inh)
CCc1nnc(NC(=O)C2Cc3ccccc3CN2S(=O)(=O)CC)s1 (centres undefined)	none
COc1ccccc1C(=O)N/N=C/c1c[nH]c2ccccc12	ssDAF-12 act 1.4, hcDAF-12 act 7.0 (no result: Wee1 degr inh) | LXR ag inactive | hcDAF12 ag 6.3
Cc1ccc(Nc2nc(-c3cccnc3)cs2)cc1C	hgDAF12 agonist 19, ssDAF-12 act 3.8, hcDAF-12 act 20, DAX1 inh-2 4.3 (no result: Wee1 degr inh) | LXR ag inactive | hcDAF12 ag 19
Cn1cccc1C(=O)C(=O)Nc1cc(Cl)cc(Cl)c1	none
COc1ccc(CNc2nc3ccccc3s2)cc1OC	none (no result: Wee1 degr inh)
Nc1ccc(N=Nc2ccccc2)c2ccccc12	hcDAF-12 act 8.2 | LXR ag inactive | hcDAF12 ag inactive
CCN(Cc1nc2ccccc2c(=O)[nH]1)C(=O)COc1ccccc1Cc1ccccc1	none (no result: Wee1 degr inh)
